# Source: PubChem BioAssay (NCATS)
# Inconclusive results are not listed. A call without a number means that no potency is given here. Values without a mark were called inactive. The source made the active and inactive calls. Calls come from the whole dose curve; as a rule, active = well fitted inhibition curve with a large enough effect; inconclusive = small, poorly fitted or top-dose-only effect; inactive = flat fitted curve, though single readings scatter.
# Target: Glutathione peroxidase 1 (Homo sapiens) (UniProt P07203)
# Sequence (P07203 whole entry, looked up): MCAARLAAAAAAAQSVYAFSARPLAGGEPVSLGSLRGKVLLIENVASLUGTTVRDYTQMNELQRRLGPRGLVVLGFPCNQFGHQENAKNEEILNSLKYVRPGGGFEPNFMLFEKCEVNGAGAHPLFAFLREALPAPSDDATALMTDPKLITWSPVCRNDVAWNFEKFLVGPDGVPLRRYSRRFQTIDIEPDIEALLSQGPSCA
# Experiment: Primary qHTS Assay for Inhibitors of Recombinant Selenoprotein Glutathione Peroxidase 1 (GPX1) (AID 1845191)
# Settings: recombinant GPX1, GR-coupled NADPH fluorescence, 15 min; series mostly up to 48.8 µM; activity, negative = inhibition: at the top concentration
# Outline: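 GPX1 10 nM, GR 100 nM, GSH 1 mM, NADPH 0.5 mM, CHP 0.5 mM (final). 30-min cpd preincubation, RT. Ex340/Em450 read t=0, t=15 min.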
# Note: nearly all actives have a fitted effect of over 65% in size.
Structure (SMILES),"activity, negative = inhibition",outcome,Potency
OCc1cc(C(O)CNCCCCCCOCCCCc2ccccc2)ccc1O (stereo unspecified),0.8%,,
Cc1cc2c(cc1S(N)(=O)=O)S(=O)(=O)CCC2,,inactive,
CSc1ccc2c(c1)N(CCC1CCCCN1C)c1ccccc1S2 (stereo unspecified),,,inactive
NS(=O)(=O)c1cc2c(cc1Cl)NC(CSCc1ccccc1)=NS2(=O)=O,-1.81%,,
O=C(Oc1ccccc1C(=O)O)c1ccccc1O,-2.99%,,
O=C(O)COc1nn(Cc2ccccc2)c2ccccc12,-17.9%,,
NC1[C@H]2CN(c3nc4c(cc3F)c(=O)c(C(=O)O)cn4-c3ccc(F)cc3F)C[C@@H]12 (stereo partly specified),,,inactive
O=C1NS(=O)(=O)c2ccccc21,-12.7%,,
Oc1cn2c(n1)Nc1ccc(Cl)c(Cl)c1C2,,inactive [at 27.7 µM],
CN(C)CCC=C1c2ccccc2CCc2ccccc21,,,inactive
C[C@H]1O[C@@H](n2cc(F)c(=O)[nH]c2=O)[C@H](O)[C@@H]1O,,,inactive
O=C(O)CC(O)C(=O)O (stereo unspecified),-2.15%,,
O=C1O[C@H](CO)[C@@H](O)[C@H](O)[C@H]1O,,inactive,
CSc1ccc2c(c1)C(N1CCN(C)CC1)Cc1ccccc1S2 (stereo unspecified),-24.9%,,

# Target: Phospholipid hydroperoxide glutathione peroxidase GPX4 (Homo sapiens) (UniProt P36969)
# Sequence (P36969 whole entry, looked up): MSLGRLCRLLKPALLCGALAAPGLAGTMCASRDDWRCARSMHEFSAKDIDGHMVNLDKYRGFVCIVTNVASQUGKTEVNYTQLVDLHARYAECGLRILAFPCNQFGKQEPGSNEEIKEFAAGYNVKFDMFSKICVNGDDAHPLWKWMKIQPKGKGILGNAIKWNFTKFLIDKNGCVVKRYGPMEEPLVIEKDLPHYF
# Experiment: Primary qHTS Assay for Inhibitors of Recombinant Selenoprotein Glutathione Peroxidase 4 (GPX4) (AID 1845192)
# Settings: recombinant GPX4, GR-coupled NADPH fluorescence, 15 min; series mostly up to 50 µM; activity change, negative = inhibition: at the top concentration
# Outline: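 qHTS, GR-coupled: GPX4 200 nM + cpd 30 min RT → GSH 1 mM, NADPH 0.5 mM, GR 100 nM → CHP 0.5 mM start; fluor 340/450 at t0 and t15 min; no-enzyme wells as control.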
Structure (SMILES),outcome,Potency,"activity change, negative = inhibition"
O=C1c2c(O)cccc2Cc2cccc(O)c21,inactive,,
C[C@H](NC(CCc1ccccc1)C(=O)O)C(=O)N1CCC[C@H]1C(=O)O (stereo partly specified),,inactive,
CC1(C)[C@@H]2CC[C@@]1(C)C(=O)C2,,,2.47%
OC[C@H]1O[C@@H](O[C@@H]2[C@@H](CO)O[C@](O)(CO)[C@H]2O)[C@H](O)[C@@H](O)[C@H]1O,,inactive,
CC(COc1ccccc1)NC(C)C(O)c1ccc(O)cc1 (stereo unspecified),,,4.12%
CN(N=O)C(=O)N[C@@H]1[C@@H](O)[C@H](O)[C@@H](CO)O[C@@H]1O,,inactive,
O=C1NC(=O)[C@@]2(CCOc3ccc(F)cc32)N1,,,-6.88%
Oc1cccc(O)c1,,,-0.435%
CC(=O)Oc1c(C)c(C)c2c(c1C)CC[C@@](C)(CCC[C@H](C)CCC[C@H](C)CCCC(C)C)O2,,,2.34%
NC(=O)N/N=C/c1ccc([N+](=O)[O-])o1,,,4.75%
CNCCCC1c2ccccc2C=Cc2ccccc21,,inactive,
CCCCCCCCCCCCCCCCCCOCC(O)CO (stereo unspecified),,,-12.7%
CC(=O)OCC(=O)[C@@]1(O)CC[C@H]2[C@@H]3CCC4=CC(=O)CC[C@]4(C)[C@H]3C(=O)C[C@@]21C,,inactive,
O=c1cc[nH]c(=O)[nH]1,inactive,,
NC(=O)c1ncn([C@@H]2O[C@H](CO)[C@@H](O)[C@H]2O)c1N,,inactive,
N[C@H]1C(O)O[C@H](CO)[C@@H](O)[C@@H]1O (stereo partly specified),inactive,,

Structure (SMILES),outcome,Potency,"activity change, negative = inhibition"
C[C@]12C[C@H](O)[C@H]3[C@@H](CCC4=CC(=O)CC[C@@]43C)[C@@H]1CC[C@@H]2C(=O)CO,inactive,,
CCN(CC)CCNC(=O)c1c(C)[nH]c(/C=C2\C(=O)Nc3ccc(F)cc32)c1C,,inactive,
OCc1cc(C(O)CNCCCCCCOCCCCc2ccccc2)ccc1O (stereo unspecified),,inactive,
Cc1cc2c(cc1S(N)(=O)=O)S(=O)(=O)CCC2,inactive,,
CSc1ccc2c(c1)N(CCC1CCCCN1C)c1ccccc1S2 (stereo unspecified),,inactive,
NS(=O)(=O)c1cc2c(cc1Cl)NC(CSCc1ccccc1)=NS2(=O)=O,,,4.53%
O=C(Oc1ccccc1C(=O)O)c1ccccc1O,,,1.86%
O=C(O)COc1nn(Cc2ccccc2)c2ccccc12,,,-18.1%
NC1[C@H]2CN(c3nc4c(cc3F)c(=O)c(C(=O)O)cn4-c3ccc(F)cc3F)C[C@@H]12 (stereo partly specified),,,-27%
O=C1NS(=O)(=O)c2ccccc21,inactive,,
Oc1cn2c(n1)Nc1ccc(Cl)c(Cl)c1C2,inactive [at 27.8 µM],,
CN(C)CCC=C1c2ccccc2CCc2ccccc21,,inactive,
C[C@H]1O[C@@H](n2cc(F)c(=O)[nH]c2=O)[C@H](O)[C@@H]1O,,inactive,
O=C(O)CC(O)C(=O)O (stereo unspecified),,,2.27%
O=C1O[C@H](CO)[C@@H](O)[C@H](O)[C@H]1O,inactive,,
CSc1ccc2c(c1)C(N1CCN(C)CC1)Cc1ccccc1S2 (stereo unspecified),,,-15.3%
